gsp ag – gsp mutant agonism; gsp mutant cells, cAMP HTRF, 30 min; Potency, µM (titrated, usually from 76.9 µM), for the others: top-dose activation (cAMP increase), most hits filed as activators; 340,000 compounds, 0.13% hits; active means well fitted activation curve with a large enough effect; inconclusive means small, poorly fitted or top-dose-only effect, or another doubt; inactive means no such curve, though single readings can be large or run the other way; cell line not stated here;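 further: phosphodiesterase inhibitor Ro 20-1724 added with compounds to block cAMP breakdown; potency means the concentration at half of the fitted maximal effect; nearly all actives have a fitted effect of over 60% in size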
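Cells stably selected in G418 were plated at 2000/well, grown 16-24 hr, then given compounds in DMSO with the PDE inhibitor […] (300 uM solution added) for 30 min at 37C; cAMP was read by HTRF.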
Mm-Cpn inhibitor – blocks the Methanococcus maripaludis chaperonin Mm-Cpn | purified Mm-Cpn ATPase, ADP Transcreener TR-FRET | 330,000 compounds, 0.031% hits | Potency, µM (doses to about 76.9 µM), inactives show at the highest dose activity, negative = inhibition, actives largely listed as inhibitors; active means well fitted inhibition curve with a large enough effect; inconclusive means small, poorly fitted or top-dose-only effect; further: potency means the concentration at half of the fitted maximal effect; on the % scale 0 is the no-effect control and ±100 the full control effect; nearly all actives have a fitted effect of over 80% in size
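Purified archaeal Mm-CPN (25nM final) preincubated 10 min at 37degC with compound, then 10uM ATP for 30 min at 37degC; ADP measured by HTRF Transcreener TR-FRET; buffer 30 mM TRIS pH 7.4, 100mM KCl, 5mM MgCl2, 1mM DTT.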
uPA generation – cell surface uPA generation inhibition. cell surface uPA generation assay, qHTS. Potency, µM (doses to about 38.3 µM), inactives show top-dose activity change, negative = inhibition, hits mostly inhibitors. 330,000 compounds, 0.31% hits; active means well fitted inhibition curve with a large enough effect; inconclusive means small, poorly fitted or top-dose-only effect; inactive means no such curve, though single readings can be large or run the other way; tested in mouse RAW 264.7 cells; further: potency means the concentration at half of the fitted maximal effect; on the % scale 0 is the no-effect control and ±100 the full control effect; nearly all actives have a fitted effect of over 55% in size
CCT chaperon mod – changes cytosolic chaperonin activity | purified chaperonin ATPase assay, HTRF ADP detection, 30 min | activity change, % (test concentration not listed), hits read low | 360,000 compounds, 0.3% hits | AID 651819; in the data active means activity change below about -30%; further: on the % scale 0 is the no-effect control and ±100 the full control effect
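We incubate TRiC, 40 or 20 nM final, with library compounds at 76 uM and 10 uM ATP for 30 min at 37 °C. ADP formed is detected with Transcreener HTRF reagents after 30 min at room temperature.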
gsp antag – gsp mutant antagonism | gsp-mutant cells, cAMP HTRF, 30 min | Potency, µM (doses to about 76.9 µM), inactives show at the highest dose activity change, negative = inhibition, actives largely listed as inhibitors | 340,000 compounds, 0.4% hits | AID 624288; calls by dose curve; cell line not stated here;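 further: intracellular cAMP measured with PDE inhibitor Ro 20-1724 present during compound exposure; potency means the concentration at half of the fitted maximal effect; on the % scale 0 is the no-effect control and ±100 the full control effect; nearly all actives have a fitted effect of over 65% in size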
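HTRF cAMP measurement after 30 min RT detection following 30 min, 37C compound treatment alongside […] (added as 300 uM solution) in G418-selected cells seeded at 2000/well and grown 16–24 h.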
TSHR antag – human thyrotropin receptor antagonism; AID 504810; activity change, negative = inhibition, % at 11.5 µM; TSHR-expressing cells, TSH-stimulated cAMP HTRF, 2 h; stronger effect = lower value; 330,000 compounds, 0.2% hits; P16473;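 active means activity change below a set negative limit, meaning inhibition stronger than a set level, cut at about -70% in these data; inconclusive means activity change between two set negative limits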; further: on the % scale 0 is the no-effect control and ±100 the full control effect
Target sequence (P16473 whole entry, looked up): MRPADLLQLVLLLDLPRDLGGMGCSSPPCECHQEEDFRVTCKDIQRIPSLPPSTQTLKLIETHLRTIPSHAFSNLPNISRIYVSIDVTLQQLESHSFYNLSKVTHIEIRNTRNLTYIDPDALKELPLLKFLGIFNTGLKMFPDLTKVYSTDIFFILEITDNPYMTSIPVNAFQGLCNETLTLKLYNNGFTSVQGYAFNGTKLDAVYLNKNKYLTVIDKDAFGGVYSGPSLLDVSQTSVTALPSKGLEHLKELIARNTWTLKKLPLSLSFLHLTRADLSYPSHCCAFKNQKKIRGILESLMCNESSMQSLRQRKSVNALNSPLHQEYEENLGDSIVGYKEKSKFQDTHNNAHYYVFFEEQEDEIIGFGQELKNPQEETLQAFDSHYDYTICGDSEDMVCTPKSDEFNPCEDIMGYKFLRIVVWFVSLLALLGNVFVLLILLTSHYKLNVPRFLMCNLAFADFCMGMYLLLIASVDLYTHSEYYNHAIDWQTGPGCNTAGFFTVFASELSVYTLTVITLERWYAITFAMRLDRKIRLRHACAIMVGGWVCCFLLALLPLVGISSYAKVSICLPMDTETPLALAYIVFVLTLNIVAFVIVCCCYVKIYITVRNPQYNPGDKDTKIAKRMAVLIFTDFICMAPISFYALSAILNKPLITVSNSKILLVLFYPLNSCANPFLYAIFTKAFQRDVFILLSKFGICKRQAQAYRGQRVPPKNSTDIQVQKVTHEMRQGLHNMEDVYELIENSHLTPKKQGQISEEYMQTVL
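Cell-based HTRF cAMP assay; TSHR cells + compound, TSH EC80 (4nM final), 2 h, 37 deg C. Lysis with anti-cAMP cryptate and cAMP-d2, 30 min RT, read 665/620 nm.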
* hit, by the source's call; ? = inconclusive; · = not tested or not shown; [ ] = remark or other dose. Hits are enriched below; roughly 1.2% of the tested compounds scored in any of these assays.

SMILES	gsp ag	Mm-Cpn inhibitor	uPA generation	CCT chaperon mod	gsp antag	TSHR antag
O=C(/C=C/c1ccc2c(c1)OCO2)Nc1nc(-c2ccccc2)cs1	-1%	-19%	3%	-2	-18%	-79*
CC(=O)Nc1cc(C(=O)N2CCCC2)ccc1Sc1ccc(C)cc1	17%	0%	·	0	20µM*	-4
CCS(=O)(=O)c1ncc(Cl)c(C(=O)Nc2ccccc2OC)n1	-47%	0%	-12%	-1	-33%	-14
O=C(COC(=O)/C=C/c1cccs1)NC(c1ccccc1)c1ccccc1	-6%[15.4 µM]	0%	2%	-3	8%	-19
COc1ccccc1NC(=O)NNC(=O)COc1ccc2ccccc2c1	?	-1%	-9%	-1	-16%	-9
Oc1ccc(N=Nc2nc(-c3ccccc3)c(-c3ccccc3)[nH]2)cc1	-16%	1%	-3%	-1	28µM*	-18
CN(C)CCOc1ccc(C(C)(C)c2ccccc2)cc1	-1%[15.4 µM]	-2%	1%	-2	14%	0
CC(=O)NC1=C(NC2CCS(=O)(=O)C2)C(=O)c2ccccc2C1=O (centres undefined)	?	0%	?	-44*	-38%	18
O=C(c1cncc(Br)c1)N1CCN(c2ccc(N3CCOCC3)nn2)CC1	-8%	-1%	-10%	-37*	1%	4
CCCn1c(N)c(N(CCOC)C(=O)/C=C/c2ccc(C(=O)OC)cc2)c(=O)[nH]c1=O	-22%	?	-3%	-1	9%	7
O=C(NCCCN1CCOCC1)c1ccc(S(=O)(=O)Nc2ccccc2)cc1	8%	0%	-2%	0	3%	17
CC(C)(C)c1ccc(C(=O)Nc2nnc(SCC(=O)NCC3CCCO3)s2)cc1 (centres undefined)	30%	1%	0.89µM*	-2	-1%	-3
O=C(C[C@H]1C[C@H](C(=O)N2CCOCC2)[C@@]2(CCC3CCCC3)c3[nH]c4ccc(Cl)cc4c3CCN2C1=O)NCCCn1ccnc1	·	-2%	13µM*	1	-9%	7
O=C(Cn1cc(C(F)(F)F)ccc1=O)N/N=C/c1ccc(O)cc1	-19%	4%	-4%	-39*	2%	-3
CCOc1ccc(N(CC(=O)Nc2ccc(OC)cc2)S(=O)(=O)c2c(C)[nH]c(=O)[nH]c2=O)cc1	20%	0%	1%	-1	10%	-4
CCOc1ccc(-c2nnc(Nc3ccc(OC)c(C(=O)N4CCCCC4)c3)c3ccccc23)cc1	-70%	0%	25%	-2	35µM*	-3
Cc1cc2sc3ccc(C#CC4(O)CCCCC4)cc3c(=O)c2cc1C	·	·	10µM*	0	-2%	·
CN(C)c1ccc(/C=C/c2ccc3ccccc3n2)cc1	?	-6%	2µM*	-2	1%	5
Cc1ccccc1NC(=S)NCCc1c[nH]c2ccccc12	-6%[15.4 µM]	-1%	5%	0	6%	1
O=C(N/N=C\c1ccncc1)c1ccc(Cl)s1	?	1%	1%	0	11%	-1
COc1ccc(-c2ncccc2O)cc1	-3%	-2%	3%	0	6%	0
COc1ccc(NC(=O)CCC(=O)N/N=C/c2ccc([N+](=O)[O-])s2)cc1	-48%	0%	-6%	1	1%	-10
Cc1nc2cc(NC(=O)c3ccc(N4C(=O)CCC4=O)cc3)ccc2s1	5%	1%	-17%	-76*	9%	-9
O=[N+]([O-])c1ccc(NC(=S)NCCc2ccccc2)cc1	-5%[15.4 µM]	2%	-8%	1	-21%	?
Cc1cc(C)nc(SCC(=O)c2ccc(F)cc2)n1	?	-2%	19%	0	5%	-8
SMILES	gsp ag	Mm-Cpn inhibitor	uPA generation	CCT chaperon mod	gsp antag	TSHR antag
CC1CCCCC12NC(=O)N(CC(=O)Nc1ccc3c(c1)OCO3)C2=O (centres undefined)	-56%	·	·	-1	·	·
N#C/C(=N/Nc1ccc(OC(F)(F)F)cc1)C(N)=S	-8%	-10%	7.9µM*	-3	?	?
CC1(c2ccc(Cl)cc2)NC(=O)N(CC(=O)N2CCN(S(=O)(=O)c3ccccc3)CC2)C1=O (centres undefined)	-25%	3%	-2%	1	1%	0
CC1CCN(C(=O)COC(=O)c2ccc(=O)n(Cc3ccccc3)n2)CC1	-1%	-1%	5%	0	0%	6
CSCC(=O)N1CCCC(CO)(CCCc2ccccc2)C1 (centres undefined)	1%	1%	0%	-1	9%	-17
CN(c1cccc(NC(=O)c2ccc(Cl)c(S(=O)(=O)Nc3ccccc3)c2)c1)S(C)(=O)=O	-12%	2%	·	1	8.9µM*	-41
C=CCn1cc(/C=C/c2cc[n+](C)cc2)c2ccccc21	-3%	1%	10µM*	-2	?	-9
C=CCn1c(SCC(=O)NC2CCCC2)nc2sc(C)cc2c1=O	-25%[15.4 µM]	0%	1%	-2	1%	19
NS(=O)(=O)c1ccc(CNC(=O)c2cc(-c3cccnc3)nc3ccc(Cl)cc23)cc1	1%[15.4 µM]	-2%	-3%	-1	-4%	-4
O=C(CSc1nnc(-c2ccncc2)o1)Nc1cccc(F)c1	-18%[15.4 µM]	0%	2%	-3	8%	0
CCCC12CN3CC(C)(CN(C1)C31CCCCC1)C2=O	?	0%	6%	-48*	-4%	-1
COc1cc(CNc2ncnc3c2ncn3[C@H]2CN(Cc3ccccc3)C[C@@H](COC(C)=O)O2)cc(OC)c1OC	·	·	·	-38*	·	·
COc1cc2sc(-c3ccc(S(C)(=O)=O)cc3)c(C(=O)NCCCCO)c2cc1OC	·	-5%	9%	-3	6%	-9
COCCn1c(C)cc(C(=O)COC(=O)C2CC(=O)N(CCc3ccc(OC)c(OC)c3)C2)c1C (centres undefined)	8%[15.4 µM]	1%	-6%	-4	-7%	9
Cc1c(NC(=O)CSc2nc3ccccc3c(=O)n2C(C)C)c(=O)n(-c2ccccc2)n1C	?	-2%	23%	0	-22%	-5
COc1cc(C(=O)Nc2cccc(C)c2C)ccc1OCC(=O)N1CCOCC1	?	3%	-7%	-34*	3%	5
COc1cccc(/C=C/C(=O)NNC(=O)c2ccco2)c1OC	-35%	0%	2.8µM*	1	-1%	26
COc1ccc2[nH]c(-c3cccc(F)c3)cc(=O)c2c1	-18%	1%	0.35µM*	-1	8%	5
O=S1(=O)CC/C(=N/Nc2ccc(C(F)(F)F)cn2)c2cc(F)ccc21	-8%[15.4 µM]	-2%	4%	-9	-9%	-7
Cc1ccc(OCC(=O)Nc2cc(S(=O)(=O)N3CCCCC3)ccc2N2CCN(C)CC2)c(C)c1	5%	-2%	?	1	-4%	-1
CC1(C)Cc2c(c(-c3ccco3)nc3sc4c(NCCCO)ncnc4c23)CO1	3%	-1%	?	-42*	0%	4

Screens as filed in PubChem BioAssay.
